# Measured values taken from PubChem BioAssay AID651784 (National Center for Advancing Translational Sciences (NCATS), 2012).
# Records with an inconclusive call do not appear. The source made the active and inactive calls. Calls come from the whole dose curve; as a rule, active = well fitted inhibition curve with a large enough effect; inconclusive = small, poorly fitted or top-dose-only effect; inactive = no such curve, though single readings can be large or run the other way.
# Test: Acumen qHTS Assay for Inhibitors of the mTORC1 Signaling Pathway in MEF (Tsc2-/-, p53-/-) Cells: Hit Validation; note: nearly all actives have a fitted effect of over 65% in size
# Conditions: Acumen imaging; activity change, negative = inhibition: at 37.3 µM (top of the series)
# Description: The mammalian target of rapamycin (mTOR) is an intracellular serine/threonine kinase Aberrant regulation of mTOR signaling plays a causative role in a number of human diseases, including cancer, benign tumors such as lymphangioleiomyomatosis (LAM) and Tuberous Sclerosis Complex (TSC), and metabolic diseases such as diabetes and obesity. This project aims to identify inhibitors of ribosomal protein S6 (rpS6) phosphorylation. The phosphorylation of rpS6 is a key event downstream of mTOR activation. The assay uses a phospho-specific antibody of phospho-rpS6 to detect inhibitors of mTOR activation. Mutations in the Tsc1 and Tsc2 genes are the underlying genetic lesions responsible for TSC, causing constitutive activation of the mTORC1 pathway and leading to profound effects on cell metabolism. Aberrant metabolism in cancer has recently received significant attention as a target to develop therapeutic agents in the treatment of cancer.1 As Tsc2-/- cells have lost the ability to respond to energy and growth factor deprivation, these cells are unable to properly down regulate cellular biosynthetic processes in response to metabolic stress, and are thus extremely sensitive to glucose deprivation-induced death.2 A central goal of this project is to explore the unique cell survival and metabolic properties of cells with Tsc1 or Tsc2 by screening for compounds that selectively target the Tsc2-/- MEFs by screening both Tsc2-/- and WT MEF cell lines. We hope to better understand these aspects of TSC physiology in order to exploit them for therapeutic benefit.
# NIH Molecular Libraries Probe Production Centers Network [MLPCN]
# NIH Chemical Genomics Center [NCGC]
# Assay Submitter (PI): Blenis, John; Harvard University
# For quantitative high throughput analysis of mTORC1 signaling, we developed a cell-based assay for immuno-fluorescence based detection of rpS6 phosphorylation on the Acumen Explorer that will be used a platform for the primary small molecule screen. Mouse embryonic fibroblasts (MEFs) are cultured in 1536-well plates using DMEM + 10% FBS. Twenty-four hrs after plating, test compounds (solubilized in DMSO) are delivered and incubated with the cells for 24 hrs at 37 degree Celsius. Following the incubation, media with compound is aspirated and the cells are fixed in 4% paraformaldehyde (PFA) containing PBS + 0.2% TX-100. Next, PFA is aspirated, cells are washed two times with PBS plus 0.2% TX-100 and the cells are blocked for 1 hr at room temperature (blocking buffer: LiCOR Blocking Buffer plus 0.2% TX-100). This is followed by aspiration and staining with Alexa-488 conjugated-phospho-rpS6 Ser235/236 antibody for 2 hours at room temperature (Cell Signaling Technology # 4803, 1:50 dilution in blocking buffer). Cells are washed two times with PBS plus 0.2% TX-100, and stained with 10 uM propidium iodide (PI) for 20-25 minutes for cell number measurement (1:500 dilution of Hoescht staining is also added for IN Cell imaging). The plates are scanned on the Acumen Explorer laser scanning instrument (TTP Labtech) using the 488nm laser for simultaneous excitation of the Alexa-488 and PI. […] Fluorescence emission from the PI stain is selected using a 575-640 nm band pass filter. The normalized phospho-S6 staining is calculated as the ratio of the integrated Alexa 488 intensity divided by the integrated PI intensity for the single concentration rapamycin control (7.5 nM) and DMSO columns. […] Inhibition of the pathway is defined based on the normalized phospho-S6 intensity in rapamycin treated cells. Active cells are defined as those with a normalized phospho-S6 staining above this threshold, and each treatment is reported as the % positive cells in the well, where thresholds are defined by selecting wells with the highest and lowest signal and differentiating between the % non-active and % active populations. In addition to the pathway specific phospho-S6 endpoint, the number of PI stained cells from the Acumen is recorded as a measure of cell viability. […]
# Potency is the fitted concentration of half-maximal effect.
SMILES,Potency,"activity change, negative = inhibition [%]"
COc1ccccc1N=c1scc(-c2ccc(S(=O)(=O)N3CCCC3)cc2)n1C,5.85 µM (active),
O=C(c1ccccc1)c1ccc2nc(N3CCN(c4ccc(F)cc4)CC3)c3nncn3c2c1,18.5 µM (active),
O=C(NCCc1ccc(Cl)cc1)C(=O)NCC(c1cccs1)S(=O)(=O)c1cccs1 (configuration not stated),,-3.28
Cc1ccccc1-c1nc(CN2C(=O)CN=C(c3ccccc3)c3ccccc32)c(C)o1,,-13.1
Cc1cccc(N(CC(=O)NCCSc2ccc(Cl)cc2)S(=O)(=O)c2ccccc2)c1C,13.1 µM (active),
Cc1oc(-c2ccc(Cl)cc2)nc1CN1CCC(C(=O)NCCCN2CCN(c3cccc(Cl)c3)CC2)CC1,5.85 µM (active),
CCN(CC)C(=O)c1ccc(NC(=O)CCn2nc(-c3ccc(C)cc3)c3ccccc3c2=O)cc1,,-9.62
COc1ccc(C(=O)Nc2ccc3c(c2)N(C)C(=O)c2ccccc2S3)cc1OC,10.4 µM (active),
COc1ccc2nc(NC(=O)c3nc(S(=O)(=O)Cc4cccc(C)c4)ncc3Cl)sc2c1,2.07 µM (active),
CCCCOc1ccc(CN2C(=O)C(=O)c3cc(C)ccc32)cc1OC,0.261 µM (active),
COc1ccc(S(=O)(=O)NCCc2sc3nc(-c4ccc(C)cc4)nn3c2C)cc1F,7.36 µM (active),
NC(N)=NC(=O)c1nc(Cl)c(N)nc1N,,57.9
CCOc1ccc(CN(CCc2ccc3c(c2)OCO3)Cc2ccc(C)cc2)cc1,,-0.408
COc1ccc(N2CCN(C(=O)C3CCCN(S(=O)(=O)c4ccc5c(c4)CCCN5C(C)=O)C3)CC2)cc1 (configuration not stated),16.5 µM (active),
Cc1ccc(-n2c(/C=C/c3ccc(Br)s3)nc3ccccc3c2=O)cc1C,,-10.2
CCOc1ccc(/C=C/c2nc(C#N)c(NCc3ccccc3)o2)cc1,1.04 µM (active),
CN[C@@H]1C[C@@]2(C)O[C@@H]([C@@H]1OC)n1c3ccccc3c3c4c(c5c6ccccc6n2c5c31)C(=O)NC4,0.0163 µM (active),
